High-throughput results (PubChem BioAssay)
V-ATPase pH: regulators of yeast V-ATPase proton pumping, primary screen, pHLuorin cytosolic pH fluorescence | S. cerevisiae | response, % at 10 µM | 350,000 compounds, 0.37% hits | AID 504577, 2011; in the data active = response mostly above about 7.3%, no sharp cut-off; inactive = mostly below about 5.4%; note: actives read high
Efflux pump mplx: inhibitors of Candida efflux pumps in yeast, primary screen, S. cerevisiae, Nile Red, multiplex. inhibition, % at 10 µM. S. cerevisiae Candida pump triplex. 330,000 compounds, 0.44% hits;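 active = plate passing quality check with inhibition over a set limit, or well fluorescence over plate mean plus 4 SD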;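 note: Nile Red retained in pooled yeast measured as flow cytometry median fluorescence; 0% = buffer negative control and 100% = Enniatin B positive control; higher means more Nile Red kept so more efflux inhibition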
ATG4B inh: ATG4B protease inhibitors, primary screen, biochemical, fluorescence, uHTS | Cysteine protease ATG4B (Homo sapiens), Q9Y4P1 | ATG4B cleavage of LC3-PLA2, NBD-HPC fluorescence, 1 h | inhibition, % at 8.33 µM | 340,000 compounds, 0.51% hits | AID 504462, 2011; in the data active = inhibition above about 40%
Target sequence (Q9Y4P1 whole entry, looked up): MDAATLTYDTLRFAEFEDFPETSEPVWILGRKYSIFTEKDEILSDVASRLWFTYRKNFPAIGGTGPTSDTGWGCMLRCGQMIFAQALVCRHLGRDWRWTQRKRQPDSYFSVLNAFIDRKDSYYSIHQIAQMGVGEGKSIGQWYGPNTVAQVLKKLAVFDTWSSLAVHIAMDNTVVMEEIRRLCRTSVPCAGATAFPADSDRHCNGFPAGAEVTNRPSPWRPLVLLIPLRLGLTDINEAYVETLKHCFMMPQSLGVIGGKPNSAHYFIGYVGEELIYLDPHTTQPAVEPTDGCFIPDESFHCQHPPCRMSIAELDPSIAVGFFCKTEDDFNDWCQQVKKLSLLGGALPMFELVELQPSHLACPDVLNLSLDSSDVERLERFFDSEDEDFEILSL
Mot1-301 SUMO: yeast Mot1-301 growth rescue at high temperature, primary screen, SUMOylation pathway inhibitor project, S. cerevisiae, ATP luminescence, 38.5C; growth rescue, % at 18.8 µM; S. cerevisiae Mot1-301 growth rescue; percent above DMSO median, 100 means doubled; 320,000 compounds, 1% hits; AID 2716, 2010;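 active = every valid replicate shows activation above 250% relative to neutral control wells; inactive = the rest, any valid replicate at or below 250%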;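 note: OY570 slx delta 5 strain wells were the positive control but not used for scaling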
AI-2 QS modul: Vibrio harveyi AI-2 quorum sensing modulators, primary screen, JMH597 strain, luminescence/OD600 ratio. Vibrio harveyi JMH597 AI-2 luminescence/OD600 ratio, 9 h; hits give low values; strain lacks LuxN and CqsS sensors; 0 = neutral-control median. 300,000 compounds, 0.4% hits. activity change, % at 7.5 µM. AID 2094, 2009; in the data active = activity change below about -75%, passing the limit was not always enough;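 note: luminescence divided by OD600 gain over 9 h not by final OD600 alone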
Yeast Mot1 SUMO: growth restoration of Mot1-301 yeast on galactose, dose response, SUMO pathway inhibitor project, whole organism, S. cerevisiae, ATP luminescence, cherry-picked samples; shares compounds with Mot1-301 SUMO; S. cerevisiae Mot1-301 galactose growth, 24 h; -100 = growth of slx-deleted rescue strain; growth activity, percent, % at 42 µM; 2,300 tested, under 10 active; AID 493004, 2010;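 active = Signal drops as the depositor expects, and the fitted half-maximal dose is no more than ten times the top valid tested dose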;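 note: more negative values mean stronger growth rescue toward the control strain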
* marks the source's active call; other numbers are inactive results; i = inactive; nt = no result shown; + = active, no number. An excerpt weighted towards active compounds, which were near 2.5% of everything screened.

SMILES	V-ATPase pH	Efflux pump mplx	ATG4B inh	Mot1-301 SUMO	AI-2 QS modul	Yeast Mot1 SUMO
CCn1c(=O)n(CC)c2cc(NC(=O)c3ccccc3Cl)ccc21	-3.9	0.1	1.8	405.9*	-2.8	1.8
Cc1ccc(NC(=O)Cn2c(=O)c(C)nc3ccccc32)cc1	0.2	-0.2	-2.6	11.0	4.2	nt
CCCOc1ccc(OCCN2CCCC(C)C2)cc1 (stereo not given)	-3.0	-0.4	-4.0	169.2	18.7	nt
Cc1cc2ncc(C(=O)N=CN(C)C)cn2n1	5.7	0.0	-4.7	498.2*	-0.6	0.0
Cc1cccc(OCC(O)CN2C(C)(C)CC(O)CC2(C)C)c1 (stereo not given)	-2.2	-0.1	-2.1	571.0*	19.1	0.3
O=C(c1cccc(Cl)c1)C1CCCN(C(=O)c2ccoc2)C1 (stereo not given)	2.1	-0.1	7.1	-27.5	15.2	nt
CCOC(=O)N1CCN(C(=O)c2cn(CC)c3ccc(S(=O)(=O)N4CC(C)CC(C)C4)cc3c2=O)CC1 (stereo not given)	-0.9	-0.1	-8.7	4.4	-4.6	nt
COc1cccc(-n2nnc3c(=O)n(CC(=O)N4CCCc5ccccc54)cnc32)c1	-2.7	0.4	-6.5	+	28.2	0.3
NC(=O)C1=C[C@@H](c2ccc(Br)cc2)C[C@@H](OCCCCO)O1	6.3	0.0	2.8	554.0*	22.3	0.6
CC(=O)c1ccc(N2CCC(C(=O)O)CC2)cc1	1.7	0.1	-3.1	i	27.2	nt
O=C(Nc1cccc(Cl)c1)O/N=C\c1ccncc1	2.3	-0.4	3.9	-7.5	-7.4	nt
CCOc1ccc(NC(=O)Nc2ccc3nsnc3c2)cc1	8.0	-0.1	-5.8	+	-6.7	0.6
CC(=O)Nc1ccc(S(=O)(=O)N2CCN=C2SCc2ccc(C)cc2)cc1	0.4	-0.3	-13.4	-12.8	11.3	nt
CN(C)C(CNC(=O)CNC(=O)c1ccc(Br)cc1)c1ccccc1 (stereo not given)	3.5	0.0	-7.5	598.6*	4.8	0.3
Cc1cccc(C)c1NC(=O)CNC(=O)CNC(=O)c1ccc2ccccc2c1	-0.7	nt	nt	nt	nt	nt
Cc1cc(C)n2nc(SCC(=O)NC3CCCC(C)C3C)nc2n1 (stereo not given)	-2.1	0.1	-1.3	516.8*	41.7	-0.1
Nc1ccc(S(=O)(=O)NNC(=O)C(=O)NNc2ccccc2)cc1	-2.1	-0.3	0.9	405.2*	9.5	0.1
N=c1n(CCCOc2ccc(Br)cc2)c2ccccc2n1CC(N)=O	-2.4	0.1	3.2	363.0*	37.4	-0.2
CN(C)CCOC(c1ccc(Cl)cc1)c1ccccn1 (stereo not given)	-3.7	-0.1	0.0	974.2*	3.9	0.3
C/C(CC(=O)Nc1cccc(Cl)c1Cl)=N\NC(=O)c1ccccc1C	1.6	0.1	14.5	452.0*	14.7	0.1
Cc1c(Cc2ccccc2)c(=O)oc2cc(OC(=O)c3ccccc3)ccc12	-7.7	0.1	23.2	2.5	-13.9	nt
Cc1cccc(N(Cc2ccccc2)C(=O)CSC(C)C(=O)Nc2cc(C)on2)c1 (stereo not given)	-1.6	0.2	-2.2	554.5*	5.3	0.0
CCCCc1ccc(NC(=O)C(=O)NCCN2CCN(Cc3ccc([N+](=O)[O-])cc3)CC2)cc1	-1.4	0.2	0.0	77.3	9.8	nt
COc1ccc(CCC(=O)Nc2ccc3c(c2)OCO3)cc1	4.9	0.4	-0.4	563.4*	-8.8	-0.5
O=C(Nc1ccc(Br)cc1)NC1CCCCCCC1	5.0	0.1	-3.9	-6.3	19.0	nt
O=C1CN(C(=O)COC(=O)c2ccccc2NCc2ccco2)c2ccccc2N1	1.1	0.1	-17.6	728.0*	-11.4	-0.3
CN(Cc1nc(Cc2cccc(C(F)(F)F)c2)no1)C1CC(C)(C)NC(C)(C)C1	4.5	0.0	0.0	-41.0	7.3	nt
C/C(=N/Nc1ccc(F)cc1)c1ccc(Cl)s1	-0.6	0.0	4.5	384.4*	13.0	0.0
